# Laboratory results taken from the supplement of paper PMC8728848.
# Shown is part of a subset that was picked to be rich in the strongest signals.
# B1: Epa8 (Candida glabrata) (protein)
# chain: MGSSHHHHHHSSGLVPRGSHMASSRALSDYPLGCSPLLGTKLTPGLSMELYEYPLDNHGIGPHCWDPAYLNPEYPRTGFESHKLIGTAQNVMSLNFEHRTQDCHVEFSNLPASFNFPDQITLTNFTMLLYGYFKPKESGRYRFHMEADDLLLMNLGAGNAFDCCAHEATRNNLGDYIAYDIWAGTRKDVEVFLEKEVFYPLRLFFNNRDGRAALDFSYYLNGATEPGTDIPELLFSLPDGESCPAYI
# Columns and labels:
# Assay in all cases: glycan array binding signal (z-score within array); higher = stronger binding
# Settings in all cases: glycan notation: IUPAC condensed, linker removed
# Gal(b1-4)GlcNAc = molecular target: Gal(b1-4)GlcNAc
# In short: (§1)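 The binding signal is a Z-score computed within each array and averaged over linkers. Arrays of the same protein sequence at different concentrations or buffers were also averaged together. Data originate from 3228 arrays in the Consortium for Functional Glycomics database, kept only where the protein sequence was available.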
# [1] = molecular target: Gal(b1-4)GlcNAc(b1-2)Man(a1-3)[GlcNAc(b1-4)][Gal(b1-4)GlcNAc(b1-2)Man(a1-6)]Man(b1-4)GlcNAc(b1-4)GlcNAc
# In short: as §1
# [2] = molecular target: Gal(b1-4)GlcNAc(b1-3)Gal(b1-3)GalNAc
# In short: as §1
# Gal3S(b1-4)Glc6S = molecular target: Gal3S(b1-4)Glc6S
# In short: as §1
# Gal6S(b1-4)Glc = molecular target: Gal6S(b1-4)Glc
# In short: as §1
# GlcNAc(b1-3)Gal(b1-4)Glc = molecular target: GlcNAc(b1-3)Gal(b1-4)Glc
# In short: as §1
# [3] = molecular target: GlcNAc(b1-3)Gal(b1-4)GlcNAc(b1-3)Gal(b1-4)GlcNAc(b1-2)[GlcNAc(b1-3)Gal(b1-4)GlcNAc(b1-3)Gal(b1-4)GlcNAc(b1-6)]Man(a1-6)[GlcNAc(b1-3)Gal(b1-4)GlcNAc(b1-3)Gal(b1-4)GlcNAc(b1-2)Man(a1-3)]Man(b1-4)GlcNAc(b1-4)[Fuc(a1-6)]GlcNAc
# In short: as §1
# [4] = molecular target: GlcNAc(b1-3)Gal(b1-4)GlcNAc(b1-3)Gal(b1-4)GlcNAc(b1-3)Gal(b1-4)GlcNAc(b1-2)[GlcNAc(b1-3)Gal(b1-4)GlcNAc(b1-3)Gal(b1-4)GlcNAc(b1-3)Gal(b1-4)GlcNAc(b1-6)]Man(a1-6)[GlcNAc(b1-3)Gal(b1-4)GlcNAc(b1-3)Gal(b1-4)GlcNAc(b1-3)Gal(b1-4)GlcNAc(b1-2)Man(a1-3)]Man(b1-4)GlcNAc(b1-4)[Fuc(a1-6)]GlcNAc
# In short: as §1
# [5] = molecular target: GlcNAc(b1-3)Gal(b1-4)GlcNAc(b1-3)Gal(b1-4)GlcNAc(b1-3)Gal(b1-4)GlcNAc(b1-3)Gal(b1-4)GlcNAc(b1-2)[GlcNAc(b1-3)Gal(b1-4)GlcNAc(b1-3)Gal(b1-4)GlcNAc(b1-3)Gal(b1-4)GlcNAc(b1-3)Gal(b1-4)GlcNAc(b1-6)]Man(a1-6)[GlcNAc(b1-3)Gal(b1-4)GlcNAc(b1-3)Gal(b1-4)GlcNAc(b1-3)Gal(b1-4)GlcNAc(b1-3)Gal(b1-4)GlcNAc(b1-2)Man(a1-3)]Man(b1-4)GlcNAc(b1-4)[Fuc(a1-6)]GlcNAc
# In short: as §1
# GlcNAc(b1-3)GalNAc = molecular target: GlcNAc(b1-3)GalNAc
# In short: as §1
# [6] = molecular target: GlcNAc(b1-3)[GlcNAc(b1-6)]Gal(b1-4)GlcNAc
# In short: as §1
# [7] = molecular target: Man(a1-2)Man(a1-3)[Man(a1-2)Man(a1-6)]Man
# In short: as §1
# [8] = molecular target: Man(a1-3)[Man(a1-6)]Man(b1-4)GlcNAc(b1-4)[Fuc(a1-6)]GlcNAc
# In short: as §1
# [9] = molecular target: Neu5Ac(a2-3)Gal(b1-3)GlcNAc(b1-2)Man(a1-3)[GlcNAc(b1-4)][Neu5Ac(a2-3)Gal(b1-3)GlcNAc(b1-2)Man(a1-6)]Man(b1-4)GlcNAc(b1-4)GlcNAc
# In short: as §1
# [10] = molecular target: Neu5Ac(a2-3)Gal(b1-4)GlcNAc
# In short: as §1
# [11] = molecular target: Neu5Ac(a2-3)Gal(b1-4)GlcNAc(b1-2)Man(a1-3)[Neu5Ac(a2-6)Gal(b1-4)GlcNAc(b1-2)Man(a1-6)]Man(b1-4)GlcNAc(b1-4)GlcNAc
# In short: as §1
# [12] = molecular target: Neu5Ac(a2-3)Gal(b1-4)GlcNAc(b1-2)[Neu5Ac(a2-3)Gal(b1-4)GlcNAc(b1-4)]Man(a1-3)[GlcNAc(b1-4)][Neu5Ac(a2-3)Gal(b1-4)GlcNAc(b1-2)[Neu5Ac(a2-3)Gal(b1-4)GlcNAc(b1-6)]Man(a1-6)]Man(b1-4)GlcNAc(b1-4)GlcNAc
# In short: as §1
# [13] = molecular target: Neu5Ac(a2-3)[GalNAc(b1-4)]Gal(b1-4)GlcNAc(b1-3)GalNAc
# In short: as §1
# [14] = molecular target: Neu5Ac(a2-6)Gal(b1-4)GlcNAc(b1-3)Gal(b1-4)GlcNAc(b1-2)Man(a1-3)[Neu5Ac(a2-6)Gal(b1-4)GlcNAc(b1-3)Gal(b1-4)GlcNAc(b1-2)Man(a1-6)]GalNAc
# In short: as §1
# [15] = molecular target: Neu5Ac(a2-6)Gal(b1-4)GlcNAc(b1-3)Gal(b1-4)GlcNAc(b1-3)Gal(b1-4)GlcNAc
# In short: as §1
# [16] = molecular target: Neu5Ac(a2-6)Gal(b1-4)GlcNAc(b1-3)Gal(b1-4)GlcNAc(b1-3)Gal(b1-4)GlcNAc(b1-2)Man(a1-3)[Neu5Ac(a2-6)Gal(b1-4)GlcNAc(b1-3)Gal(b1-4)GlcNAc(b1-3)Gal(b1-4)GlcNAc(b1-2)Man(a1-6)]GalNAc
# In short: as §1
# [17] = molecular target: Neu5Ac(a2-6)Gal(b1-4)GlcNAc(b1-3)Gal(b1-4)[Fuc(a1-3)]GlcNAc(b1-3)Gal(b1-4)[Fuc(a1-3)]GlcNAc
# In short: as §1
# [18] = molecular target: Neu5Ac(a2-6)Gal(b1-4)GlcNAc(b1-6)[Gal(b1-3)GlcNAc(b1-3)]Gal(b1-4)Glc
# In short: as §1
# [19] = molecular target: Neu5Ac(a2-6)GlcNAc(b1-4)GlcNAc(b1-4)GlcNAc
# In short: as §1
# [20] = molecular target: Neu5Ac(a2-8)Neu5Ac(a2-3)Gal(b1-3)GalNAc(b1-4)[Neu5Ac(a2-8)Neu5Ac(a2-3)]Gal(b1-4)Glc
# In short: as §1
# [21] = molecular target: Neu5Ac9Ac(a2-6)Gal(b1-4)GlcNAc
# In short: as §1
binder,measurement,setting,value
B1,glycan array binding signal (z-score),Gal(b1-4)GlcNAc,-0.292
same,glycan array binding signal (z-score),[1],-1.47
same,glycan array binding signal (z-score),[2],-1.06
same,glycan array binding signal (z-score),Gal3S(b1-4)Glc6S,0.684
same,glycan array binding signal (z-score),Gal6S(b1-4)Glc,0.199
same,glycan array binding signal (z-score),GlcNAc(b1-3)Gal(b1-4)Glc,-0.331
same,glycan array binding signal (z-score),[3],3.86
same,glycan array binding signal (z-score),[4],3
same,glycan array binding signal (z-score),[5],2.23
same,glycan array binding signal (z-score),GlcNAc(b1-3)GalNAc,-0.661
same,glycan array binding signal (z-score),[6],0.492
same,glycan array binding signal (z-score),[7],-0.246
same,glycan array binding signal (z-score),[8],2.33
same,glycan array binding signal (z-score),[9],1.49
same,glycan array binding signal (z-score),[10],-0.315
same,glycan array binding signal (z-score),[11],0.195
same,glycan array binding signal (z-score),[12],-0.346
same,glycan array binding signal (z-score),[13],0.105
same,glycan array binding signal (z-score),[14],2.31
same,glycan array binding signal (z-score),[15],-0.084
same,glycan array binding signal (z-score),[16],3.31
same,glycan array binding signal (z-score),[17],-0.491
same,glycan array binding signal (z-score),[18],-0.638
same,glycan array binding signal (z-score),[19],-0.271
same,glycan array binding signal (z-score),[20],0.256
same,glycan array binding signal (z-score),[21],-0.4
